# Screening data deposited in PubChem BioAssay by National Center for Advancing Translational Sciences (NCATS).
# Sampled rows, rich in hits. Any-hit rate of the full collection: about 11%.
# 3T3 cytotox = kills NIH 3T3 cells | Potency, µM (highest dose often 96.7 µM), without a hit: top-dose activity change, negative = cytotoxicity, actives largely listed as inhibitors | 4.3% of 94,000 active | NIH 3T3 viability, CellTiter-Glo ATP luminescence, 48-72 h; active = well fitted curve in the direction sought with a large enough effect; inconclusive = small, poorly fitted or top-dose-only effect, or another doubt; inactive = no such curve, though single readings can be large; an effect the other way counts as inactive or inconclusive; also: % is scaled to controls: 0 for no effect and ±100 for the full control effect; nearly all actives have a fitted effect of over 55% in size
#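 Cytotoxicity is measured as loss of cellular ATP: NIH 3T3 cells (400/well) are exposed to compound for 48 or 72 hr at 37 °C, then CellTiter-Glo luminescence is imaged after 10 min at room temperature.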
# NPR1 antag = blocks ANP-stimulated signaling of human Npr1 receptor. P16066. HEK293 hNpr1 GloSensor cGMP, ANP-stimulated luminescence. Potency, µM (titrated, usually from 46.3 µM), without a hit: at the highest dose activity change, negative = inhibition, usual class: inhibitors. 1.6% of 76,000 active. AID 1347048; also: % is scaled to controls: 0 for no effect and ±100 for the full control effect; nearly all actives have a fitted effect of over 60% in size
#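 Compound pre-incubated 30 min at room temperature on GloSensor-loaded HEK293 cells stably carrying hNpr1 and the pGS-40F cGMP biosensor. Stimulation uses hNppA at 0.1 nM final; luminescence is taken at baseline and 20 min post-agonist.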
# HEK cytotox = HEK 293 cell cytotoxicity. HEK 293 viability, ATP luminescence (CellTiter-Glo), 48-72 h. Potency, µM (top dose mostly 115 µM), for the others: top-dose activity change, negative = cytotoxicity, actives largely listed as inhibitors. 6.6% of 94,000 active. AID 1345083; active = well fitted curve in the direction sought with a large enough effect; inconclusive = small, poorly fitted or top-dose-only effect, or another doubt; inactive = no such curve, though single readings can be large; an effect the other way counts as inactive or inconclusive; also: % is scaled to controls: 0 for no effect and ±100 for the full control effect; nearly all actives have a fitted effect of over 60% in size
#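 Read-out: CellTiter-Glo ATP luminescence. Cells: HEK 293, 250 cells/well. Exposure: 48 or 72 hr, 37 degree Celsius.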
# FLuc inh = inhibitors of firefly (Photinus pyralis) luciferase; Potency, µM (series often up to 115 µM), most hits filed as inhibitors; purified P. pyralis luciferase, luminescence, biochemical; 2.5% of 76,000 active; P08659; AID 1347043; active = well fitted curve in the direction sought with a large enough effect; inconclusive = small, poorly fitted or top-dose-only effect, or another doubt; inactive = no such curve, though single readings can be large; an effect the other way counts as inactive or inconclusive; also: % is scaled to controls: 0 for no effect and ±100 for the full control effect; nearly all actives have a fitted effect of over 65% in size
# Target sequence (P08659 whole entry, looked up): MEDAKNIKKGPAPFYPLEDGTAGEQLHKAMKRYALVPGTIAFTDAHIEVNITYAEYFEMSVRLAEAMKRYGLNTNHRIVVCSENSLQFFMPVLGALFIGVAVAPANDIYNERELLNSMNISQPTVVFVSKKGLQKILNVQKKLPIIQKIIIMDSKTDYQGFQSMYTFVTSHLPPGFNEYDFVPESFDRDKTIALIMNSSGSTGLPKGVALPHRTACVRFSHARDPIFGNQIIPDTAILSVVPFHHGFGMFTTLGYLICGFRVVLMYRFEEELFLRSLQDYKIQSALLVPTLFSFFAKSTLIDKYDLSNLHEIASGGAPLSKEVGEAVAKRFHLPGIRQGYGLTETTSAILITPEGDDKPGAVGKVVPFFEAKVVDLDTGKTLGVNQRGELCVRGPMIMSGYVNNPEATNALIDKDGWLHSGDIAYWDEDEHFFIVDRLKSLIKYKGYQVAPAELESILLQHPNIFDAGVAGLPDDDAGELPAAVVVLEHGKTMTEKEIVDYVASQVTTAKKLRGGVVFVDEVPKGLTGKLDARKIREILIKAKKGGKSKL
#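 Cell-free enzyme assay, 10nM P. pyralis luciferase, luciferin and ATP each at 10uM. Inhibition profiled over a 6-point titration, read as luminescence.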
# Npr1 antag conf = confirmation of human Npr1 natriuretic peptide receptor antagonists. shares compounds with NPR1 antag. HEK293 hNpr1 cGMP GloSensor luminescence, ANP-stimulated. Potency, µM (titrated, usually from 57.6 µM), without a hit: at the top dose activity change, negative = inhibition, hits mostly inhibitors. 76% of 1,400 active. AID 1347044; also: nearly all actives have a fitted effect of over 70% in size
# Npr2 selectivity = hNpr2 antagonism, selectivity versus Npr1; shares compounds with NPR1 antag; Potency, µM (top dose mostly 57.6 µM), for inactives: at the top dose activity change, negative = inhibition, actives largely listed as inhibitors; 67% of 1,400 active; HEK293 hNpr2 GloSensor cGMP luminescence, CNP-stimulated; also: nearly all actives have a fitted effect of over 70% in size
# FLuc inh counter = counter-screen for Npr1 antagonists: firefly luciferase inhibitors. shares compounds with NPR1 antag. AID 1347047. purified FLuc enzyme, luminescence, Km substrate. 0.7% of 1,400 active. Potency, µM (titrated, usually from 57.6 µM), for the others: at the highest dose activity change, negative = inhibition, usual class: inhibitors; active = well fitted curve in the direction sought with a large enough effect; inconclusive = small, poorly fitted or top-dose-only effect, or another doubt; inactive = no such curve, though single readings can be large; an effect the other way counts as inactive or inconclusive; also: series mostly up to about 58 µM; 0% is about no effect
# GloSensor cGMP = reduces cGMP signal in GloSensor control cells. 69% of 1,400 active. Potency, µM (highest dose often 57.6 µM), for the others: at the highest dose activity change, negative = inhibition, most hits filed as inhibitors. AID 1347051. shares compounds with NPR1 antag. HEK293 GloSensor cGMP, SNP-stimulated, luminescence; also: % is scaled to controls: 0 for no effect and ±100 for the full control effect; nearly all actives have a fitted effect of over 70% in size
# * = called active by the depositor; i = inactive; u = inconclusive; x = no result shown; [ ] = another dose, or the depositor's remark. Unless noted, calls follow the shape of the full dose curve. Potency is read from the fitted curve at half-maximal effect.
SMILES,3T3 cytotox,NPR1 antag,HEK cytotox,FLuc inh,Npr1 antag conf,Npr2 selectivity,FLuc inh counter,GloSensor cGMP
CCC(=O)N1CCc2sc(C(=O)N3CCN(c4cccc(Cl)c4)CC3)cc2C1,u,10µM*,u,i,19.3µM*,19.3µM*,4.9%,17.2µM*
COc1cc(Nc2ncncc2-c2nc(-c3ccccc3)no2)cc(OC)c1OC,-22.8%,-20.4%,-4.8%,i,x,x,x,x
COc1cc(F)cc(-c2cnc3[nH]cc(CC(=O)N4CCOCC4)c3c2)c1,u,6.31µM*,u,i,3.14µM*,17.7µM*,u,7.89µM*
COc1ccc(-c2nc(CC3CCN(C(=O)c4n[nH]c(=O)c5ccccc45)C3)no2)cc1 (stereo not drawn),u,10µM*,31.6µM*,i,12.2µM*,10.9µM*,-0.1%,8.62µM*
COc1ccc(F)cc1-c1cccc(C(=O)NCCNC(=O)c2ccc(C)cc2)c1,-32.1%,x,u,x,x,x,x,x
CCC1(CO)CCCN(Cc2[nH]cc(C)c(=O)c2C)C1 (stereo not drawn),-19.3%,2.0%,-7.8%,i,x,x,x,x
CCc1[nH]ncc1C(=O)NC1CC(c2nnc(Cn3ccnc3)n2C)C1 (stereo not drawn),-2.6%,5.4%,1.3%,i,x,x,x,x
O=C(NCCc1ccccc1)c1cc2n(n1)CC(c1ccc(Cl)cc1)OC2 (stereo not drawn),u,u,u,i,u,u,-3.7%,u
O=C(Cc1c[nH]c2ncc(-c3ccc(F)c(Cl)c3)cc12)NCc1cccnc1,u,22.4µM*,u,i,39.6µM*,31.4µM*,-3.1%[86.2 µM],28µM*
CN(C)c1ccc(C(=O)N2CCN(c3cc(-c4ccc(Cl)cc4)[nH]n3)CC2)cc1,u,12.6µM*,u,i,21.7µM*,21.7µM*,-8.3%,21.7µM*
COc1cc(Cl)ccc1C(=O)NC1CCN(c2cc(C(F)(F)F)nc(C)n2)CC1,u,u,u,i,21.7µM*,21.7µM*,1.7%,19.3µM*
COc1ccc(CN2CCC(N3Cc4cccn4C3=O)CC2)cc1,-14.0%,x,u,x,x,x,x,x
CN(C1CCCc2ccccc21)S(C)(=O)=O (stereo not drawn),-14.7%[138 µM],-3.6%[70.6 µM],-11.2%[172 µM],i,x,x,x,x
O=C(NCCc1noc(-c2ccccc2)n1)C1CCCC1,-9.9%,2.7%,-11.5%,i,x,x,x,x
O=C1COCC2(CN(c3ccc(C(F)(F)F)cn3)C2)CN1c1ccc(F)cc1,u,-3.2%[70.6 µM],u,i,x,x,x,x
O=C(NC1CCCN(C(=O)C2CC2)C1)c1cccc(Cn2cccn2)c1 (stereo not drawn),-2.7%,5.9%,4.6%,i,x,x,x,x
CS(=O)(=O)N1CCC(C2CCN(Cc3ccsc3)C2)CC1 (stereo not drawn),0.2%,3.4%,2.6%,i,x,x,x,x
CN1C[C@@H]2CC[C@H](CC1=O)N2Cc1ccc(S(C)(=O)=O)cc1,-6.1%,5.0%,-1.0%,i,x,x,x,x
O=C(Cc1ccccc1Cl)Nc1cccc(-c2nnc3n2CCCC3)c1,-9.8%,2.0%,-9.9%,i,x,x,x,x
O=C(c1ccc(F)cc1F)N1CCC2(CC1)N=C(c1ccc(Br)cc1)NO2,u,11.2µM*,u,i,17.2µM*,15.3µM*,-1.9%,12.2µM*
Cc1cc(C[C@@H]2COC[C@@H]2NC(=O)CCn2cnc3ccccc32)on1,-0.1%,4.6%,-2.6%,i,x,x,x,x
Cc1cc(-c2nn(-c3ccccc3F)cc2CN(C)C2CCOC2)c(C)s1 (stereo not drawn),-19.8%,2.8%,u,i,x,x,x,x
Cc1nc(N2CCC(C(=O)Nc3ccc(F)c(Cl)c3)CC2)cc(C(F)(F)F)n1,u,11.2µM*,25.1µM*,i,21.7µM*,21.7µM*,1.1%,21.7µM*
O=C(CCC1CC1)N1CCC(c2cc(Cc3ccccc3)[nH]n2)CC1,u,-26.7%,u,i,-27.4%,-25.4%,-11.8%,-26.8%
O=C(c1cn2ccsc2n1)N1CC[C@H](CO)[C@@H](O)C1,4.5%,5.8%,-2.2%,i,x,x,x,x
SMILES,3T3 cytotox,NPR1 antag,HEK cytotox,FLuc inh,Npr1 antag conf,Npr2 selectivity,FLuc inh counter,GloSensor cGMP
COc1ccc(C(=O)N2CCC(Cc3nc(-c4ccc(F)cc4)no3)CC2)cc1F,u,1.12µM*,u,i,1.09µM*,1.72µM*,-0.4%,1.09µM*
COc1cccc(NC(=O)Cn2c(=O)c(-c3noc(C)n3)c3n(c2=O)CCCC3)c1,-8.5%,-0.5%,-8.4%,i,x,x,x,x
O=C(c1ccc(F)cc1F)N1CCC2(CC1)N=C(c1ccc(Cl)cc1)NO2,u,14.1µM*,u,i,24.3µM*,24.3µM*,-3.7%,21.7µM*
CCCC(=O)N1CCC2(CC1)CC(N(Cc1ccc(F)cc1)C1CC1)CCO2 (stereo not drawn),-18.1%,-24.5%,u,i,-24.9%,-4.8%,1.6%,-26.3%
O=C(c1ccc(F)cc1)N1CCC2(CC1)CC(N(Cc1ccc(F)cc1)C1CC1)CCO2 (stereo not drawn),u,u,u,i,u,u,5.4%,u
CN1CCC(Oc2ncccc2NC(=O)c2ccncc2)C1 (stereo not drawn),i,-0.8%,6.2%,i,x,x,x,x
CN1CCN(C(=O)N2CCC3(CC2)CN([S+](C)(=O)[O-])Cc2ccccc2O3)CC1,-4.5%,x,u,x,x,x,x,x
O=C(NC1CCCCCCC1)C1CCCN(c2cnn(Cc3ccccc3)c(=O)c2)C1 (stereo not drawn),u,u,u,i,x,x,x,x
Cc1cc(=O)n(CC(=O)NCCCc2ccccc2)c(N2CCc3ccccc3C2)n1,u,u,44.7µM*,i,u,u,0.0%,-24.1%
Cc1ccc(NC(=O)CC2CCCN(c3cn[nH]c(=O)c3)C2)c(C)c1 (stereo not drawn),-11.6%,4.6%,-9.6%,i,x,x,x,x
COc1ccc(-c2noc(CC3CCN(C(=O)C4CCN(C(=O)c5ccccc5)CC4)CC3)n2)cc1,u,8.91µM*,u,i,19.3µM*,17.2µM*,0.2%,12.2µM*
CCn1ncc(NC(=O)Cn2ncc3cc(-c4cccc(F)c4F)ccc32)n1,-54.0%,u,-66.8%,u,x,x,x,x
